# Measured values taken from PubChem BioAssay (Tox21).
# A number with no mark means an inactive call. A call without a number means that no potency is given here. Active and inactive are the calls of the source. Unless noted, calls come from the whole dose curve; as a rule, active = well fitted curve in the direction sought with a large enough effect in the repeat runs; inconclusive = weak or mixed curves; inactive = no such curve, though single readings can be large; an effect the other way counts as inactive or inconclusive.
# What was measured:
# [1] = qHTS assay to identify small molecule antagonists of the thyroid receptor (TR) signaling pathway - cell viability counter screen (AID 743064); note: nearly all actives have a fitted effect of over 50% in size; note: potency is the fitted concentration of half-maximal effect
# Summary of the method: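 In-well cytotoxicity read by CellTiter-Fluor (30 min, 37 C) following 23.5 h exposure of GH3 cells bearing a TRE-luciferase sensor. Compounds were added alongside 1 nM (final) T3 to drive TR transactivation.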
# [2] = qHTS assay to identify small molecule antagonists of the thyroid receptor (TR) signaling pathway (AID 743065); note: nearly all actives have a fitted effect of over 55% in size; note: potency is the fitted concentration of half-maximal effect
# Summary of the method: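 Antagonism measured as loss of luciferase signal in GH3 cells stably carrying a TRE-luciferase reporter, co-treated with compound and T3 (1 nM final) for 23.5 h at 37 C. Viability was read in the same well by CellTiter-Fluor.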
# [3] = qHTS assay to identify small molecule antagonists of the estrogen receptor alpha (ER-alpha) signaling pathway - cell viability counter screen (AID 743074; calls by dose curve;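 note: HEK293 cells carrying ER-alpha-UAS-bla reporter stimulated with 17beta-estradiol; nearly all actives have a fitted effect of over 45% in size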; note: potency is the fitted concentration of half-maximal effect)
# [4] = biological target: Estrogen receptor (Homo sapiens) (UniProt P03372); test: qHTS assay to identify small molecule agonists of the estrogen receptor alpha (ER-alpha) signaling pathway (AID 743075; calls by dose curve; note: potency is the fitted concentration of half-maximal effect)
# Chain of Estrogen receptor (Homo sapiens) (P03372 whole entry, looked up): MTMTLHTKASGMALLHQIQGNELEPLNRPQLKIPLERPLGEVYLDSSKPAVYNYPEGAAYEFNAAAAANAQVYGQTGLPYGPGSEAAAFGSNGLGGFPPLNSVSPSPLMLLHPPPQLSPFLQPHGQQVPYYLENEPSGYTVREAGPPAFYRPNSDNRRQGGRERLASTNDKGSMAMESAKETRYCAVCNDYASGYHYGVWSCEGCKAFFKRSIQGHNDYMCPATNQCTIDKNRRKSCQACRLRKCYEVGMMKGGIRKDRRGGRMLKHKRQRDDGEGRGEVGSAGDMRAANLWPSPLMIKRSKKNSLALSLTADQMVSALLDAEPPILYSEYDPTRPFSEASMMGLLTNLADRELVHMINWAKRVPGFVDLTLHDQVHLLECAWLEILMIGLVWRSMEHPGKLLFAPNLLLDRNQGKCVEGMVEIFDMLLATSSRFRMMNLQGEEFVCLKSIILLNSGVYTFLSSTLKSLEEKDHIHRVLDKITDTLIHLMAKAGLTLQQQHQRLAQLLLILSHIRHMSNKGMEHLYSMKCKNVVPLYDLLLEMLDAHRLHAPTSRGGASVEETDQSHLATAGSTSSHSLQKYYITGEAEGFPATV
# [5] = biological target: Estrogen receptor (Homo sapiens) (UniProt P03372); test: qHTS assay to identify small molecule agonists of the estrogen receptor alpha (ER-alpha) signaling pathway using the BG1 cell line (AID 743079); details: BG1Luc4E2 cells, ERE-luciferase agonist, 22 h; activation: at 70.3 µM (top of the series); note: nearly all actives have a fitted effect of over 20% in size; note: potency is the fitted concentration of half-maximal effect
# [6] = qHTS assay to identify small molecule antagonists of the estrogen receptor alpha (ER-alpha) signaling pathway using the BG1 cell line - cell viability counter screen (AID 743081);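 note: compound given together with 17beta-estradiol as the ER stimulus; nearly all actives have a fitted effect of over 45% in size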; note: potency is the fitted concentration of half-maximal effect
# Aromatase (Homo sapiens) = Aromatase (Homo sapiens) (UniProt P11511); test: qHTS assay to identify aromatase inhibitors (AID 743083); note: nearly all actives have a fitted effect of over 55% in size; note: potency is the fitted concentration of half-maximal effect
# Chain of Aromatase (Homo sapiens) (P11511 whole entry, looked up): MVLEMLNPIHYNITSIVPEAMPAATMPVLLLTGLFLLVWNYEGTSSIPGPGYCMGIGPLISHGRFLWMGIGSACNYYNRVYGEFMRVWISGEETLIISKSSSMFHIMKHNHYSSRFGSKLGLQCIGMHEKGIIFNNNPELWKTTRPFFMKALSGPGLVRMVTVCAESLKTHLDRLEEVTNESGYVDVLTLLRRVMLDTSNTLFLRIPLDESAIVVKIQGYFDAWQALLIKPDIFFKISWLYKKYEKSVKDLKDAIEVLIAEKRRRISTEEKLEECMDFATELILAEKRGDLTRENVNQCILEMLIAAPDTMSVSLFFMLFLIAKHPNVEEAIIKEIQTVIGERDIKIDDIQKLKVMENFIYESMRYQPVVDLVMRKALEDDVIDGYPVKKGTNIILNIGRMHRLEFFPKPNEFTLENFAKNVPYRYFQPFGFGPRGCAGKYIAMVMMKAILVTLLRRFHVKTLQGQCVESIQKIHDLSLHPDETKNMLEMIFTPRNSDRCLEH
# [7] = biological target: Aryl hydrocarbon receptor (Homo sapiens) (UniProt P35869); test: qHTS assay to identify small molecule that activate the aryl hydrocarbon receptor (AhR) signaling pathway (AID 743085); note: nearly all actives have a fitted effect of over 15% in size; note: potency is the fitted concentration of half-maximal effect;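 for activation: HG2L7.5c1 human HepG2 liver cells with stably integrated DRE-driven firefly reporter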
# Chain of Aryl hydrocarbon receptor (Homo sapiens) (P35869 whole entry, looked up): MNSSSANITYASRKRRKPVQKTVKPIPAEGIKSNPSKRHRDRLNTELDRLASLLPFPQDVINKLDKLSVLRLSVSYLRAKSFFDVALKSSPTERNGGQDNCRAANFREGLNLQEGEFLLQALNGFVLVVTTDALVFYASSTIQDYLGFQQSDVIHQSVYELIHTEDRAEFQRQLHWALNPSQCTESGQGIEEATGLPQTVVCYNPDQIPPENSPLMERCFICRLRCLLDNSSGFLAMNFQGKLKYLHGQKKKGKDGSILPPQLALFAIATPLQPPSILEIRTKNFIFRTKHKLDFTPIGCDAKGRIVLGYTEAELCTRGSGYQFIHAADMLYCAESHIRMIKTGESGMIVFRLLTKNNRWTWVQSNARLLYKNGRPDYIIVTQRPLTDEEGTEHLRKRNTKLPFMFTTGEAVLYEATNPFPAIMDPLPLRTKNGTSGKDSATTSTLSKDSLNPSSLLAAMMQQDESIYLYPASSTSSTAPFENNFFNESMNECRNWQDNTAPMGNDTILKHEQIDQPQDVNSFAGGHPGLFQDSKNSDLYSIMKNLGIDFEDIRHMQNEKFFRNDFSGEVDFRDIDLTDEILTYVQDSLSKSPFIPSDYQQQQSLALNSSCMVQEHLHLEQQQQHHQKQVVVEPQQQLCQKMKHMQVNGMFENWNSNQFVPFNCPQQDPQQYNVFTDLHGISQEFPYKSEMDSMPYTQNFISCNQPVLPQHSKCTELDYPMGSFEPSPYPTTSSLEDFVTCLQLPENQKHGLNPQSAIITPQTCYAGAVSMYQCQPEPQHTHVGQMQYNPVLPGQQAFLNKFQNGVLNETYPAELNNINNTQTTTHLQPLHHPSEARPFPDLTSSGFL
# Summary of the method: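 Luminescence (ONE-Glo) from a dioxin-responsive-element luciferase reporter in HG2L7.5c1 HepG2 cells after 24 hr compound exposure at 37C; viability measured by CellTiter-Fluor fluorescence beforehand.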
# [8] = qHTS assay to identify small molecule that activate the aryl hydrocarbon receptor (AhR) signaling pathway - cell viability counter screen (AID 743086);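 note: HepG2 liver cells carrying the AhR DRE luciferase reporter; nearly all actives have a fitted effect of over 45% in size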
# Summary of the method: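 Cytotoxicity counter screen: CellTiter-Fluor signal (30 min, 37 C) in 4000 HepG2 cells/well carrying the DRE-luciferase reporter, following 24 h compound exposure at 37 C.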
# [9] = qHTS assay to identify small molecule phospholipidosis (PLD) inducers (AID 1259344; active = well fitted curve in the direction sought with a large enough effect; inconclusive = small, poorly fitted or top-dose-only effect, or another doubt; inactive = no such curve, though single readings can be large; an effect the other way counts as inactive or inconclusive)
# Summary of the method: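 Fluorescent phospholipid staining (LipidTOX Red) measured by automated microscopy in fixed HepG2 cells after 24 h treatment; nuclei counterstained with Hoechst 33342; amiodarone as reference inducer.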
# [10] = biological target: Nuclear receptor subfamily 1 group I member 2 (Rattus norvegicus) (UniProt Q9R1A7); test: Rat pregnane X receptor (rPXR) activation by small molecules, qHTS assay (AID 1346983); details: rPXR luciferase reporter cells, One-Glo luminescence, 24 h; max activation: active compounds read high; note: nearly all actives have a fitted effect of over 20% in size
# Chain of Nuclear receptor subfamily 1 group I member 2 (Rattus norvegicus) (Q9R1A7 whole entry, looked up): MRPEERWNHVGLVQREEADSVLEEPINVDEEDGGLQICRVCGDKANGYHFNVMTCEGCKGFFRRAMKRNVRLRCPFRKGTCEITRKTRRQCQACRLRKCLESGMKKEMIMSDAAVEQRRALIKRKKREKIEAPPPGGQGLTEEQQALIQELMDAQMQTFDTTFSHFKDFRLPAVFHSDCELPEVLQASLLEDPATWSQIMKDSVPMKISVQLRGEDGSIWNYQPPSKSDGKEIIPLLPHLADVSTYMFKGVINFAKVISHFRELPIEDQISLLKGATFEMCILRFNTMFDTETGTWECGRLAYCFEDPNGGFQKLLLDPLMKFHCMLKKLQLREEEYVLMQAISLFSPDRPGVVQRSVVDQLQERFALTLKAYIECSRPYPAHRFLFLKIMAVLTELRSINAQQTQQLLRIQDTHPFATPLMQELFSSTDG
# Summary of the method: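 Luminescent readout (One-Glo luciferase, 30 min room temperature) followed 24 hr compound treatment at 37 C of rPXR cells plated 2,000 per well and preincubated 5hr; qHTS format with compounds delivered in DMSO.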
# [11] = biological target: Nuclear receptor subfamily 1 group I member 2 (Homo sapiens) (UniProt O75469); test: CYP3A4 induction through human pregnane X receptor (PXR) by small molecules, qHTS assay (AID 1346984); note: nearly all actives have a fitted effect of over 40% in size; note: potency is the fitted concentration of half-maximal effect
# Summary of the method: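 Steps: seed DPX-2 cells, 5 hr at 37C; pin-transfer compounds; 24 hr at 37C; add Luciferin-IPA (3uM final), 3 hr at 37C; add One-Glo, 30 min RT; read luminescence.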
# [12] = biological target: Nuclear receptor subfamily 1 group I member 2 (Homo sapiens) (UniProt O75469); test: Human pregnane X receptor (PXR) activation by small molecules, qHTS assay (AID 1346985); note: nearly all actives have a fitted effect of over 40% in size; note: potency is the fitted concentration of half-maximal effect
# Summary of the method: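 DPX-2 cells (HepG2 co-transfected with a PXR response element and a CYP3A4-promoter luciferase construct) were seeded at 2,000 per well, rested 5 hr at 37C, then exposed to DMSO-dissolved compounds for 24 hr. Activation was read as luciferase luminescence.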
# [13] = biological target: Estrogen receptor (Homo sapiens) (UniProt P03372); test: qHTS assay to identify small molecule antagonists of the estrogen receptor alpha (ER-alpha) signaling pathway (AID 743069; active = well fitted curve in the direction sought with a large enough effect in the signal ratio in the repeat runs, not every such curve was filed as active; inconclusive = weak or mixed curves, or effect the other way; inactive = no such curve, though single readings can be large or run the other way; the % refers to the signal ratio)
# Summary of the method: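 Compound effects are measured against 17beta-estradiol stimulation in HEK293 cells with a UAS-controlled beta-lactamase reporter for ER-alpha. Exposure lasts 18 hr at 37C; LiveBLAzer B/G FRET substrate follows for 2 hr at room temperature.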
# [14] = qHTS assay to identify small molecule antagonists of the estrogen receptor alpha (ER-alpha) signaling pathway using the BG1 cell line (AID 743080; calls by dose curve;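 note: BG1 cells stimulated with 17beta-estradiol alongside compound; nearly all actives have a fitted effect of over 25% in size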)
# Summary of the method: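 Quantitative HTS on the Tox21 10K library: BG1 cells with endogenous ER-alpha and ERE-luciferase reporter, 17beta-estradiol stimulation, 21.5 h compound exposure, luminescence endpoint with parallel fluorescence cytotoxicity counter-read.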
# [15] = qHTS assay to identify aromatase inhibitors - cell viability counter screen (AID 743084);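 note: cells stimulated with testosterone during compound exposure; nearly all actives have a fitted effect of over 55% in size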; note: potency is the fitted concentration of half-maximal effect
# [16] = biological target: Peroxisome proliferator-activated receptor gamma (Homo sapiens) (UniProt P37231); test: qHTS assay to identify small molecule agonists of the peroxisome proliferator-activated receptor gamma (PPARg) signaling pathway (AID 743094; active = well fitted activation curve with a large enough effect in the signal ratio in the repeat runs, not every such curve was filed as active; inconclusive = weak or mixed curves, or effect the other way; inactive = no such curve, though single readings can be large or run the other way; the % refers to the signal ratio)
# Chain of Peroxisome proliferator-activated receptor gamma (Homo sapiens) (P37231 whole entry, looked up): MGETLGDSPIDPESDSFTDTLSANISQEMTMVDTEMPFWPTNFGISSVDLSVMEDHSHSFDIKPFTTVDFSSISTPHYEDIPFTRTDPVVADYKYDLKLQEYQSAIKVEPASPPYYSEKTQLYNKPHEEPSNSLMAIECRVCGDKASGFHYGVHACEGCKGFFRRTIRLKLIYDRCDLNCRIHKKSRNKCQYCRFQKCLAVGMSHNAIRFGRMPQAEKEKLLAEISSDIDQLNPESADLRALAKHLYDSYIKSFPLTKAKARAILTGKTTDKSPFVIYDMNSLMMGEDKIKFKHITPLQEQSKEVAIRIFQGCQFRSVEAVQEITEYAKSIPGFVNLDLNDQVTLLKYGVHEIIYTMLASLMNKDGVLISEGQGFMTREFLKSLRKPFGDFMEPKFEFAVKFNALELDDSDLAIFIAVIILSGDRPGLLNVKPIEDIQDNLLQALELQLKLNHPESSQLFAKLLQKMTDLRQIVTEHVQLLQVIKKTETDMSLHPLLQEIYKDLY
# Summary of the method: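 Quantitative HTS agonist mode: stable HEK293H line with UAS-beta-lactamase reporter under PPARg control, 17 h compound exposure at 37C, fluorescence after 1 h FRET substrate loading at room temperature.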
# [17] = system: thyroid hormone receptor (rat, GH3 cells); test: qHTS assay to identify small molecule agonists of the thyroid receptor (TR) signaling pathway (AID 743066; calls by dose curve)
SMILES,Potency [1],Potency [2],Potency [3],Potency [4],Potency [5],Potency [6],Potency (Aromatase (Homo sapiens)),Potency [7],Potency [8],Potency [9],max activation [10] [%],Potency [11],Potency [12],Potency [13],Potency [14],Potency [15],Potency [16],Potency [17]
C#C[C@]1(O)CC[C@H]2[C@@H]3CCC4=C/C(=N/O)CC[C@@H]4[C@H]3CC[C@@]21CC,29.8 µM (active),11.9 µM (active),inactive,0.151 µM [inconclusive] (active),0.0422 µM (active),inactive,23.7 µM (active),inactive,inactive,inactive,6.76,inactive,4.47 µM (active),–,–,–,–,–
C[N+]1(C)[C@@H]2CC(OC(=O)C(O)(c3cccs3)c3cccs3)C[C@H]1[C@@H]1O[C@@H]12 (some centres not stated),inactive,–,inactive,inactive,–,inactive,inactive,inactive,–,inactive,-1.38,inactive,inactive,inactive,inactive,inactive,inactive,–
CCN(CC)CCCC(C)Nc1cc(/C=C/c2ccccc2Cl)nc2cc(Cl)ccc12 (configuration not stated),26.6 µM (active),29.8 µM (active),inactive,inactive,inactive,–,–,26.6 µM (active),–,inactive,-1.25,inactive,22.4 µM (active),inactive,inactive,–,inactive,–
CC(=O)Oc1cc(C)c(OC(C)=O)c2ccccc12,26.6 µM (active),23.7 µM (active),inactive,inactive,–,inactive,26.6 µM (active),29.8 µM (active),inactive,inactive,0.757,12.6 µM (active),inactive,–,inactive,inactive,–,–
CC[C@@H](C(=O)O)[C@@H]1O[C@@H]([C@@H](C)[C@H](O)[C@H](C)C(=O)[C@H](CC)[C@H]2O[C@]3(C=C[C@@H](O)[C@]4(CC[C@@](C)([C@H]5CC[C@](O)(CC)[C@H](C)O5)O4)O3)[C@H](C)C[C@@H]2C)[C@@H](C)C[C@@H]1C,0.15 µM (active),0.0944 µM (active),0.151 µM (active),inactive,–,6.68 µM (active),inactive,inactive,–,inactive,-17.2,inactive,inactive,–,–,inactive,–,–
CN=C1C=CC(=C(c2ccc(N(C)C)cc2)c2ccc(N(C)C)cc2)C=C1,3.35 µM (active),2.37 µM (active),9.52 µM (active),–,–,11.9 µM (active),1.33 µM (active),–,–,inactive,-26,inactive,inactive,–,–,6.68 µM (active),–,–
O=C(O)c1cc(O)c2c(c1)[O][Bi][O]2,inactive,–,inactive,0.012 µM [inconclusive] (active),0.0019 µM (active),inactive,inactive,–,inactive,inactive,-0.194,inactive,inactive,–,inactive,inactive,inactive,inactive
CC1(C)S[C@@H]2[C@H](NC(=O)[C@H](NC(=O)N3CCN(S(C)(=O)=O)C3=O)c3ccccc3)C(=O)N2[C@H]1C(=O)O,–,inactive,inactive,inactive,11.9 µM (active),inactive,inactive,inactive,inactive,inactive,-9.82,inactive,inactive,inactive,inactive,inactive,inactive,inactive
OCCO[C@@H]1[C@@H](O)[C@H](O)[C@@H](CO)O[C@@H]1O,inactive,–,inactive,inactive,inactive,inactive,inactive,inactive,inactive,inactive,-3.49,inactive,inactive,–,–,inactive,inactive,–
CC1=C[C@H](O)CC(C)(C)[C@H]1/C=C/C(C)=C/C=C/C(C)=C/C=C/C=C(C)/C=C/C=C(C)/C=C/C1=C(C)C[C@@H](O)CC1(C)C,23.7 µM (active),–,inactive,–,–,–,inactive,inactive,inactive,inactive,0.35,inactive,inactive,–,–,inactive,–,–
O=C(O)CC/C=C\CC[C@@H]1[C@@H](N2CCCCC2)[C@@H](O)C[C@@H]1OCc1ccc(-c2ccccc2)cc1,–,inactive,inactive,inactive,inactive,inactive,inactive,inactive,–,inactive,-6.46,inactive,inactive,inactive,inactive,inactive,inactive,inactive
Nc1nc2c(c(=O)[nH]1)N(C=O)C(CNc1ccc(C(=O)N[C@@H](CCC(=O)O)C(=O)O)cc1)CN2 (some centres not stated),inactive,–,inactive,–,–,inactive,inactive,inactive,–,inactive,3.43,inactive,inactive,–,–,inactive,inactive,–
CC[C@H]1NC(=O)[C@@H](NC(=O)c2ncccc2O)[C@@H](C)OC(=O)[C@H](c2ccccc2)NC(=O)[C@@H]2CC(=O)CCN2C(=O)[C@H](Cc2ccccc2)N(C)C(=O)[C@@H]2CCCN2C1=O,–,inactive,inactive,inactive,inactive,inactive,inactive,inactive,inactive,inactive,9.01,inactive,inactive,inactive,inactive,inactive,inactive,inactive
CCCCCCCCCCCCCCCC(=O)OCC(COC(=O)CCCCCCCCCCCCCCC)OC(=O)CCCCCCCCCCCCCCC,–,inactive,inactive,inactive,–,inactive,inactive,inactive,inactive,inactive,-0.974,inactive,inactive,inactive,inactive,inactive,inactive,inactive
